PubChem BioAssay (NCI)
Compounds without any hit were thinned out: in the full panel of roughly 83,000, 20% have a hit.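 Treatment: one concentration, 48 hours, 96-well format. Scoring: percent growth, with anything below 10 considered active.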 Values without a mark were called inactive. Active and inactive are the calls of the source.

system: MDA-MB-468 breast; assay: NCI-60 one-dose screen, 48 h (100 = growth as untreated, 0 = no growth, -100 = all killed); details: 10 µM unless noted

Row | SMILES | growth
1 | COc1cc2cc(NCc3ccc(Cl)cc3)nc(C)c2cc1OC | 63.4%
2 | COc1ccc(CSc2nc3cc(OC)c(OC)cc3c(=O)n2-c2ccc(OC)cc2OC)cc1 | 74.3%
3 | Nc1cc2c(cc1N)-c1cc(N)c(N)cc1C2 | 105%
4 | O=C1[C@H]2Cc3c([nH]c4ccccc34)[C@@H](c3ccc(Cl)cc3)N2C(=O)CN1C1CCN(Cc2ccccc2)CC1 | 27.3%
5 | CNCCCC12CCC(c3ccccc31)c1ccccc12 | 29.4%
6 | O=C(Nc1ncccc1OCc1ccccc1)NC1CCCCCC1 | 75.5%
7 | C=C1CC[C@@H]2[C@](C)(CO)[C@H](O)CC[C@@]2(C)[C@@H]1C/C(O)=C1\CCOC1=O | 90.8%
8 | CC(=O)C1=C(O)C=C2Oc3c(C(=O)/C=C/c4cc(C(F)(F)F)cc(C(F)(F)F)c4)c(O)c(C)c(O)c3[C@]2(C)C1=O | -69.3% (active)
9 | Clc1ccc(/C=N/Nc2nc3ccccc3s2)c(Cl)c1 | 89.3%
10 | COc1ccc2c(c1)-c1c(c3cc(OC)ccc3n(CCN(C)C)c1=O)C2=O | 46%
11 | O=C(/C=C/c1cccc([N+](=O)[O-])c1)c1ccc(O)c(CN2CCN(c3cc4c(cc3F)c(=O)c(C(=O)O)cn4C3CC3)CC2)c1 | -24.5% (active)
12 | COc1ccc(C(=O)/C=C/c2ccc(Cl)cc2)cc1S(N)(=O)=O | 57.3%
13 | CC(C)(C)CC(N)=O | 101%
14 | CN1CCN(Cc2ccc(NC(=O)c3cncc(C#Cc4cnccc4C(F)(F)F)c3)cc2C(F)(F)F)CC1 | 84.4%
15 | CC[n+]1c(C)ccc2cc(C)ccc21 | 58.1%
16 | O=[N+]([O-])c1ccc(Cl)c(S(=O)(=O)O)c1 | 112%
17 | Cc1ccc(C(CN(C)C)C(=O)c2ccccc2)cc1 (stereo not given) | 4.73% (active)
18 | C=CCn1c(SCC(=O)Nc2ccc(C(=O)/C=C/c3cc4cc(OC)ccc4nc3Cl)cc2)nnc1-c1ccc(Br)cc1 | 85.7%

Row | SMILES | growth
19 | CC(C)[C@H](NC(=O)Cn1cc(C(=O)O)nn1)C(=O)O | 98.9%
20 | O=C(N/N=C/c1ccc([N+](=O)[O-])cc1)c1ccc2nc(-c3ccc(Cl)cc3)[nH]c2c1 | -38.9% (active)
21 | COc1ccc(-c2cc3c(C)nc(N)nc3n(C3CCC(OCCO)CC3)c2=O)cn1 (stereo not given) | -50% (active)
22 | CC(=O)C1CCC2C3CC(C)=C4CC(O)CCC4(C)C3CCC12C (stereo not given) | 109%
23 | COc1ccc(C(C)=O)cc1N1C(=O)C2C(C1=O)C1(c3ccccc3)C(=O)C2(c2ccccc2)C(c2ccc(C)cc2)=C1c1ccc(C)cc1 (stereo not given) | 13.9%
24 | CCN(CC)C(=O)C1(C)CCCC2(C)c3cc(OC(C)=O)ccc3CCC12 (stereo not given) | 56.9%
25 | CCCCC(=O)OCC1OC(n2cnc3c(=S)nc[nH]c32)C(OC(=O)CCCC)C1OC(=O)CCCC (stereo not given) | 67.4%
26 | CN1CCN(c2nc(-c3csc(-c4ccncc4)n3)cc3ccccc23)CC1 | 25.8%
27 | CC(=O)N/C(=C1/OC(C(O)C(O)C(O)CO)CN1C)[P+](c1ccccc1)(c1ccccc1)c1ccccc1 (stereo not given) | 106%
28 | O=c1c2cccc3c(NC4CCCCC4)ccc(c32)c2nc3ccccc3n12 | -4.69% (active)
29 | C/C(=C\c1csc(C)n1)[C@@H]1C[C@@H]2O[C@]2(C)CCC[C@H](C)[C@H](O)[C@@H](C)C(=O)C(C)(C)[C@@H](O)CC(=O)N1 | 22.4%
30 | COc1cc(C2CC(c3ccc4c(c3)OCO4)=NN2c2ccccc2)cc(OC)c1OC (stereo not given) | 75.7%
31 | CN1c2ccccc2[C@]2(Cc3ccccc3)Cc3ccccc3N[C@H]12 | 115%
32 | C#CC[C@@H]1C[C@]2(C)[C@H]3CC=C4[C@H]5CC(C)(C)CC[C@]5(C(=O)NCCCCN)CC[C@@]4(C)[C@]3(C)CC[C@H]2C(C)(C)[C@H]1OC(C)=O | -39.7% (active)
33 | CC(=O)O[C@H]1CC[C@@]2(C)[C@@H](CC[C@@H]3[C@@H]2CC(=O)[C@@]2(C)[C@H]3C[C@@H](C3CCCC3=O)[C@@H]2C(C)=O)C1 (stereo not given in full) | 114%
34 | CCCS(=O)(=O)Nc1ccc(F)c(C(=O)c2c[nH]c3ncc(-c4ccc(OCCCC5CCCCN5)nc4)cc23)c1F (stereo not given) | 69.6%
35 | COc1ccc(OC2=CC(=O)c3ccc(C)nc3C2=O)cc1 | 86.2%
